PAFAH1B3 FP inh: inhibitors of human PAFAH1B3. Q15102. recombinant PAFAH1B3, FP-rhodamine probe, fluorescence polarization. inhibition, % at 3.39 µM. actives 0.28% (n = 340,000);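 active means inhibition above the screen-wide average of all tested compounds plus 3 SD, cut at about 25% in these data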;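 further: 0% = enzyme with DMSO only and 100% = wells lacking PAFAH1B3 protein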
pPAFAH inh: inhibitors of human plasma PAF acetylhydrolase (pPAFAH) | Q13093 | actives 1.5% (n = 330,000) | inhibition, % at 3.39 µM | recombinant pPAFAH, FP-rhodamine probe fluorescence polarization;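 active means inhibition above the mean inhibition across the screen plus 3 SD, cut at about 25% in these data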;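 further: inhibitors block binding of the rhodamine activity-based probe so polarization drops; 0% = enzyme with DMSO and 100% = wells lacking pPAFAH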
Target sequence (Q13093 whole entry, looked up): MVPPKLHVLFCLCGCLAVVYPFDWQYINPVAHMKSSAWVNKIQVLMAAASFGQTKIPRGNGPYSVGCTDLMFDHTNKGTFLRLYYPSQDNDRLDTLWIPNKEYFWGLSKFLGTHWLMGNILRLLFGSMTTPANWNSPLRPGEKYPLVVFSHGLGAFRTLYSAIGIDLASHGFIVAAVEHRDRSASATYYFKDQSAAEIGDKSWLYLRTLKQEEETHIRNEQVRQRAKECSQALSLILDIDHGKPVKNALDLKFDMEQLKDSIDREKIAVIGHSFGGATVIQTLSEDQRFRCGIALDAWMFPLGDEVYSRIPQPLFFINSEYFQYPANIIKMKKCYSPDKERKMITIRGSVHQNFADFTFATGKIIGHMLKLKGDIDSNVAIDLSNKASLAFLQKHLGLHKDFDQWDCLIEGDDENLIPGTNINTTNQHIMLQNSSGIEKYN
Fam108B counter: counter-screen for RBBP9 inhibitors: inhibitors of mouse Fam108B. recombinant Fam108B, FP-Rh probe fluorescence polarization. inhibition, % at 9.51 µM. actives 0.33% (n = 300,000);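 active means inhibition above the screen mean inhibition plus 3 SD, computed separately per campaign, cut at about 18% in these data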;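 further: inhibitors lower polarization as less probe binds the enzyme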
PAFAH1B2 FP inh: inhibitors of human PAFAH1B2; actives 1.2% (n = 340,000); inhibition, % at 3.39 µM; P68402; recombinant PAFAH1B2, FP-rhodamine activity probe, fluorescence polarization;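 active means inhibition above the mean of all tested compounds plus 3 SD, cut at about 24% in these data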;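 further: 0% = enzyme with DMSO and 100% = wells lacking PAFAH1B2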
PAFAH2 FP inh: PAFAH2 (human) inhibition; actives 0.99% (n = 340,000); recombinant PAFAH2, FP-rhodamine activity probe, fluorescence polarization; inhibition, % at 3.39 µM; Q99487;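 active means inhibition above the mean over all tested compounds plus 3 SD, cut at about 30% in these data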;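 further: inhibitors block probe labeling of enzyme so polarization drops; 0% = enzyme with DMSO and 100% = wells lacking PAFAH2 protein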
PME-1 primary: PME-1 (human) inhibition; AID 2130; actives 0.53% (n = 320,000); recombinant PME-1, FP-Rh probe fluorescence polarization; inhibition, % at 5.9 µM; Q9Y570;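 active means inhibition above the campaign mean of all compounds plus 3 SD, cut at about 26% in these data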;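 further: competitive labeling of PME-1 active site by serine hydrolase directed probe; 0% = PME-1 with DMSO and 100% = wells lacking PME-1 enzyme; inhibitors block probe labeling so polarization falls and inhibition rises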
Starred values were filed as active, the others as inactive; nt = no result shown. The list is not random: actives were taken first. Their share in the collection is about 2.9%.

SMILES	PAFAH1B3 FP inh	pPAFAH inh	Fam108B counter	PAFAH1B2 FP inh	PAFAH2 FP inh	PME-1 primary
CCc1cccc(CC)c1NC(=O)/C(C#N)=C/c1ccccc1C(F)(F)F	5	2	-5	0	-4	6
COc1cc(/C=N/NC(=O)c2ccc3c(c2)OCCO3)cc(Br)c1O	5	7	2	9	-7	3
CC(C)N1CCN(C(=O)C2CCC(=O)N(CCc3cccc(F)c3)C2)CC1 (stereo not drawn)	4	nt	nt	3	6	nt
O=C(Nc1cc2c(=O)n(-c3ccc(Oc4ccccc4)cc3)ccc2oc1=O)c1ccccc1	12	3	-7	6	7	-5
Cc1cccc(N2C(=O)CN(Cc3cccs3)C2=S)c1	0	2	-1	-1	2	1
COc1ccc(C2OC34CCCCC3C(C#N)(C#N)C2(C#N)C(=N)O4)cc1 (stereo not drawn)	50*	16	7	46*	61*	12
Cc1ccccc1NS(=O)(=O)c1ccc(C(=O)N2CCN(c3ccccn3)CC2)cc1	-4	26*	-1	2	-1	-3
Cc1cc(NC(=O)CCC(=O)N(c2ccccc2)C2(C(=O)NC3CCCCC3)CCCC2)no1	7	5	-2	26*	1	2
Cc1ccc2nc(Cl)c(-c3ccccc3)cc2c1	nt	31*	-2	nt	nt	2
COc1cccc(CN(C)C(=O)c2ccc(COc3ccc(Cl)cc3)cc2)c1OC	-3	8	0	25*	-7	-1
COc1ccc(C(=O)NCCS(=O)(=O)NCc2cccnc2)cc1	6	1	-1	12	-1	3
O=C(O)CC/C(=C\c1cc([N+](=O)[O-])ccc1Cl)c1nc2ccccc2s1	10	11	-4	0	12	6
Cn1c(=O)c2nc3ccccc3nc2n(C)c1=O	10	3	-2	4	2	2
COc1ccc(NC(=O)COC(=O)Cc2ccsc2)c(OC)c1	9	30*	nt	-2	7	nt
CCc1cc2c(N[C@@H](C)C(=O)O)ncnc2s1	10	1	4	2	-8	-6
O=C(O)C(Cc1ccccc1-c1ccccc1)C(=O)O	-4	7	6	27*	-4	-2
O=C(Nc1nc2cc3c(cc2s1)OCCO3)c1cccs1	-3	-2	-9	2	1	-52
Cc1ccc(C(=O)NCC(=O)OCC(=O)Nc2cc(S(=O)(=O)N3CCOCC3)ccc2C)cc1	2	3	0	4	2	0
COc1cc(CN2CCN(Cc3ccco3)CC2)cc(OC)c1	4	2	0	1	7	1
CCOC(=O)c1c(NC(=O)/C=C/C(=O)O)sc(C)c1-c1ccc(C(C)(C)C)cc1	-16	33*	-10	-4	-2	-3
O=C1c2ccccc2NC(c2ccc(-c3ccccc3F)o2)N1O (stereo not drawn)	11	0	nt	6	4	7
CCOC(=O)N1CCN(c2ncnc3c2[nH]c2ccc(OC)cc23)CC1	1	10	1	1	19	12
O=C(COC(=O)CNC(=O)c1ccccc1)Nc1nc(-c2ccccc2)cs1	-1	4	1	4	1	4
Cc1ccccc1C(=O)N1CC(=O)Nc2ccc(F)cc2C1c1ccc(F)cc1 (stereo not drawn)	1	-2	-3	2	4	11
CC(C)NCC(O)COCCOc1ccc(Cl)cc1 (stereo not drawn)	6	1	1	9	1	2
SMILES	PAFAH1B3 FP inh	pPAFAH inh	Fam108B counter	PAFAH1B2 FP inh	PAFAH2 FP inh	PME-1 primary
COc1ccc(NS(=O)(=O)c2cc(C(=O)N3CCCCCC3)ccc2C)cc1	-4	7	nt	10	5	nt
O=[N+]([O-])c1ccc(NN=Cc2cccc3ccccc23)cc1	3	nt	nt	3	7	nt
CCOC(=O)NC1(Nc2cccc(Cl)c2)Oc2ccccc2O1	8	33*	2	-3	-3	-2
COc1cc2c(c(OC)c1OC)-c1ccc(NC(=O)c3ccc(F)cc3)c(=O)cc1[C@@H](NC(C)=O)CC2	4	23	25*	-3	4	31*
O=C(c1cccc(NS(=O)(=O)c2ccc(Br)cc2)c1)N1CCN(c2ccccc2O)CC1	-1	nt	nt	25*	-10	nt
COc1ccc(C(=O)N2CCc3cc(OC)c(OC)cc3C2)cc1OC	-1	2	2	-3	-12	0
CCn1cc(C(=O)NCCCN2CCCC(C)C2)c(=O)c2cc(S(=O)(=O)N(C)C3CCCCC3)ccc21 (stereo not drawn)	2	-4	-7	-1	4	52*
O=S(=O)(c1ccc(Cl)cc1)N1CCN(Cc2ccncc2)CC1	6	-1	0	24*	1	2
O=S(=O)(c1ccc(F)cc1)N1CCN=C1SCc1cccnc1	2	-2	-1	8	6	7
O=C(O)c1oc2ccccc2c1CSc1ccc(Cl)cc1	4	2	2	29*	-1	3
Cc1cccc(CC(=O)Nc2ccon2)c1	3	1	2	-7	4	-4
O=C1N/C(=N/NC(=O)c2cccc3ccccc23)S/C1=C\c1ccccc1OCc1ccccc1	26*	nt	nt	14	10	nt
CCc1ccc(NC(=O)COC(=O)CC2CCCC2)cc1	6	26*	nt	2	76*	nt
CCOC(=O)C1CCN(C(=O)CSc2ccc(Cl)cc2)CC1	3	6	5	2	2	0
COCCCNc1ncnc2ccc(C)cc12	1	25*	4	3	4	1
O=C(COC(=O)COc1ccccc1)Nc1ccc(Cl)cn1	8	8	nt	8	-2	0
Cc1ccc(SCC(=O)Nc2cc([N+](=O)[O-])ccc2O)cc1	9	6	6	82*	49*	6
O=C(NC(=S)Nc1cc([N+](=O)[O-])ccc1O)c1ccc2c(c1)OCO2	21	29*	5	18	14	15
CC(Oc1ccccc1)C(=O)N=C1SC2CS(=O)(=O)CC2N1Cc1ccc(F)cc1 (stereo not drawn)	2	26*	0	6	2	4

Screening data: PubChem, The Scripps Research Institute Molecular Screening Center
